Data reported in publication PMC4336329 (PLoS ONE, 2015).
The campaign covered roughly 310,000 compounds. About 14,000 (4.5%) showed an effect of 50% or more. Effects have a minus sign here. The list comes from a sample in which strong results are over-represented; it also holds similar structures and randomly drawn compounds.

target: human ether-à-go-go-related gene (hERG) potassium channel (human, UniProt Q12809); assay: primary screen, population patch clamp on CHO cells stably expressing hERG; higher = less effect of the substance
Sequence (Q12809 whole entry, looked up): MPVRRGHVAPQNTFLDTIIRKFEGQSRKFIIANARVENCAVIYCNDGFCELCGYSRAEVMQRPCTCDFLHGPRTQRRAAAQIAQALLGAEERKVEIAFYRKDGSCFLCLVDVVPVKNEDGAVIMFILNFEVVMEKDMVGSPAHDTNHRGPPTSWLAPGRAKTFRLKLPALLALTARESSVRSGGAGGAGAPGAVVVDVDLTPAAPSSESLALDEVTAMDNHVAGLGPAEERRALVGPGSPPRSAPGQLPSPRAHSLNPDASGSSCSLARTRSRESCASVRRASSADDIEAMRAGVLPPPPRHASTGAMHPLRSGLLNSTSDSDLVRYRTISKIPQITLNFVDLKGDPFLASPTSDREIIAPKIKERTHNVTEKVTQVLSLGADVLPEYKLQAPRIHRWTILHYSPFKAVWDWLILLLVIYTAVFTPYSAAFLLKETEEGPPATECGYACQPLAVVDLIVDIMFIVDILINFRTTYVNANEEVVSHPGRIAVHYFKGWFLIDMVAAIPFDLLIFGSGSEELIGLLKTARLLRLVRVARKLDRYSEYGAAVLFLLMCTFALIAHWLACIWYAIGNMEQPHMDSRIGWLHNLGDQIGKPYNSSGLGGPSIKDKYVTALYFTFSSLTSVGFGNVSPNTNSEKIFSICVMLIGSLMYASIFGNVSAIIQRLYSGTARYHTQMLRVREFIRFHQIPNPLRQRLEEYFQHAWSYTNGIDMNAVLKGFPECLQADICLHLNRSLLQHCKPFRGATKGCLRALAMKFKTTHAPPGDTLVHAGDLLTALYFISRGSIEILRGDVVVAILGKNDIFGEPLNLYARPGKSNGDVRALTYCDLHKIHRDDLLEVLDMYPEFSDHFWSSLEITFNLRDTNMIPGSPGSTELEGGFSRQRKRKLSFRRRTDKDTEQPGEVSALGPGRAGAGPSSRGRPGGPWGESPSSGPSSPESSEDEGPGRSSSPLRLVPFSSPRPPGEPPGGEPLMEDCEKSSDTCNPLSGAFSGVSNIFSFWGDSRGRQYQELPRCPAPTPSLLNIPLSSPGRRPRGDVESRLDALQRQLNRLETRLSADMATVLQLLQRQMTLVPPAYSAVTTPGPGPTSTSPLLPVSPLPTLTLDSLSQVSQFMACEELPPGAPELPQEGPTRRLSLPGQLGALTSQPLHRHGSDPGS
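Also: peak tail current of the secondary pulse compared with the same well before compound.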

Compound	hERG current change (%, negative = inhibition) at 10uM
Cc1c(NC(=O)COC(=O)C2(c3ccccc3F)CCCC2)c(=O)n(-c2ccccc2)n1C	-1.01%
O=C(N/N=C/c1cccnc1)c1ccc([N+](=O)[O-])cc1	-7.74%
CCOC(=O)C(=CNc1ccc2c(c1)nnn2-c1ccc(Cl)cc1)C(=O)OCC	-5.02%
C[C@H](NC(=O)N1CCn2c1nc1ccccc12)C(=O)NCC1CCCO1 (stereo partly drawn)	20.8%
CCCCCn1c(-c2ccco2)nc2nc3ccccc3nc21	-67.5%
CCCCCCc1cc2cc(-c3nnc(-c4ccccc4)o3)c(=O)oc2cc1O	5.15%
CCC(=O)c1ccc(OCC(=O)OCC(=O)N2c3ccccc3NC(=O)C2(C)C)cc1	2.82%
O=C(c1cc(COc2ccc(F)cc2F)on1)N1CCN(C2CCCC2)C(=O)C1	-25.8%
O=C(Nc1ccc(C(F)(F)F)cc1)c1csc(-c2ccncc2)n1	-25.4%
CC(C)Cc1cc(C(=O)N2CCN(C(c3ccccc3)c3ccccc3)CC2)no1	0.0803%
CC(=O)c1c(C)[nH]c(C(=O)CSc2nnc(-c3ccco3)n2Cc2ccccc2)c1C	-61.5%
C/C(CCc1ccc2c(c1)OCO2)=N\NC(=O)c1ccccc1	9.96%
CCCN1CCN(CCCNC(=O)C2CCCN(c3nc4ccc(OCC)cc4s3)C2)CC1 (stereo not drawn)	-56.7%
OCCC1CN(Cc2cnn(-c3ccc(F)cc3)c2)CCN1Cc1ccsc1 (stereo not drawn)	-65.7%
O=C(c1ccc([N+](=O)[O-])o1)N(Cc1nnc(-c2ccccc2Cl)o1)C1CC1	-20.9%
COc1ccc(N2CCN(C(=O)C3CCN(C(=O)c4ccc([N+](=O)[O-])cc4)CC3)CC2)cc1	-69%
O=C1Nc2ncccc2OC1CCCl (stereo not drawn)	6.83%
CCN(CC)c1ccc2c(c1)oc(=O)c1c(Cl)cc(=O)oc12	14.8%
COc1ccccc1N1C(=O)CC(N2CCN(c3ccc(Cl)cc3)CC2)C1=O (stereo not drawn)	1.61%
N#Cc1ccccc1NC(=S)NC(=O)c1cccnc1	13.7%
COc1cc(CN2CCCC(C(=O)Nc3ccccc3Oc3cccnc3)C2)ccc1F (stereo not drawn)	-39%

Compound	hERG current change (%, negative = inhibition) at 10uM
O=C(c1ccc(Cl)c(S(=O)(=O)N2CCCCCC2)c1)N1CCN(c2ccccn2)CC1	-63.6%
CCNC(=S)N/N=C(\C)c1cccc([N+](=O)[O-])c1	-45.9%
CC(=O)Nc1ccc(NC(=O)CSc2ccc(-c3cccnc3)nn2)cc1	24.7%
N=c1c(C(=O)NCc2ccc3c(c2)OCO3)cc2c(=O)n3ccccc3nc2n1CC1CCCO1 (stereo not drawn)	-79.5%
O=C(C1CCCN1S(=O)(=O)c1cccc2cccnc12)N1CCc2ccccc21 (stereo not drawn)	-31.7%
c1ccc(-n2nnc3cnccc32)cc1	12%
Nc1nc(COC(=O)CCC(=O)c2ccc(Cl)cc2)nc(Nc2ccccc2)n1	6.39%
COC(=O)c1ccc(N2C(=O)C3CC=CC(C)C3C2=O)cc1 (stereo not drawn)	19.3%
CN(C)S(=O)(=O)c1cccc(COC(=O)c2ccc(Cl)cc2O)c1	-7.36%
COc1ccccc1NC(=S)N(CCCN(C)C)Cc1cc2cc3c(cc2[nH]c1=O)OCO3	33.3%
CCCCC[C@H]1CN(Cc2ccccc2)C(=O)[C@@H]1CC(=O)NCc1ccccc1	-65.8%
Cc1nn(-c2ccccc2)c(Cl)c1C1C(C#N)=C(N)Oc2c1c(=O)oc1ccccc21 (stereo not drawn)	6.87%
O=C(N/N=C/c1cc(Br)c(O)c(Br)c1O)c1ccc2c(c1)OCCO2	-26.9%
COCCOC(=O)c1c(N)n(Cc2ccccc2)c2nc3ccccc3nc12	-36.5%
C/C(=N\NC(=S)NC(C)C)c1ccc2c(c1)OCCO2	-63.6%
Cc1ccsc1/C=N\NC(=O)c1cc(C(C)(C)C)[nH]n1	-9.77%
CCOC(=O)c1[nH]ncc1CN1CCCC(C(=O)c2cccc(OC(C)C)c2)C1 (stereo not drawn)	-42.1%
Cn1c(=O)c2c(nc(NCc3ccco3)n2CC(O)CO)n(C)c1=O (stereo not drawn)	22.1%
C=C1CCC2[C@](C)(CO)[C@H](O)CC[C@@]2(C)[C@@H]1C/C=C1\C(=O)OC[C@H]1O (stereo partly drawn)	18.9%
CC(C)N1CCN(Cc2nc3c(s2)CCCC3)CC1CCO (stereo not drawn)	18.9%
CCN(CC)c1ccc(NC(=O)COc2ccccc2C#N)cc1S(=O)(=O)Nc1ccc(OC)cc1	13%
